Assay outcomes: PubChem, National Center for Advancing Translational Sciences (NCATS)
Menin MLL FP FL: inhibitors of human menin-MLL interaction, wild-type MLL peptide. 290,000 tested, under 10 active. Fluorescence polarization, fluorescein-MLL peptide displacement from menin. FP activity change, % at 61.4 µM. AID 1766; active = well fitted curve in the direction sought with a large enough effect in the polarisation, not every such curve was filed as active; inconclusive = small, poorly fitted or top-dose-only effect, or effect the other way, or a change in a side signal; inactive = no such curve, though single readings can be large or run the other way; the % refers to the polarisation; note: % of control where 0% means no effect
Menin-MLL TR inh: inhibitors of human menin-MLL interaction, mutant MLL peptide; O00255; Menin + Texas Red MLL mutant peptide, fluorescence polarization; Potency, µM (titrated, usually from 61.6 µM), for the others: top-dose FP activity change, negative = inhibition, usual class: inhibitors; 0.23% of 270,000 active; AID 1768; active = well fitted inhibition curve with a large enough effect in the polarisation, with a control signal flat, not every such curve was filed as active; inconclusive = small, poorly fitted or top-dose-only effect, or effect the other way, or a change in a side signal; inactive = no such curve, though single readings can be large or run the other way; the % refers to the polarisation; note: potency is the fitted concentration of half-maximal effect; % of control where 0% means no effect
TRPV1 agonist: agonists of human vanilloid receptor 1 (TRPV1) | Q8NER1 | TRPV1-expressing cells, Fluo-8 calcium influx, agonist mode | activation, % at 8.33 µM | 0.19% of 320,000 active; in the data active = activation above about 80%; inconclusive = between about 30% and that limit; note: 0% is about no effect
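Cells expressing TRPV1 were dye-loaded with Fluo-8 and read kinetically: 10 s baseline, 3 min after compound (agonist portion), then 2 min after EC20 capsaicin (allosteric enhancer portion). Calcium-bound dye fluorescence at 480/520 nm.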
CXXC DNA block: inhibitors of human MLL CXXC domain-DNA interaction; MLL-CXXC / FITC-HOXA9 DNA fluorescence polarization; Q03164; AID 2662; 0.037% of 290,000 active; Potency, µM (titrated, usually from 115 µM), for inactives: at the top dose activity change, negative = inhibition, usual class: inhibitors; active = well fitted inhibition curve with a large enough effect in the polarisation, with a control signal flat, not every such curve was filed as active; inconclusive = small, poorly fitted or top-dose-only effect, or effect the other way, or a change in a side signal; inactive = no such curve, though single readings can be large or run the other way; the % refers to the polarisation; note: potency is the fitted concentration of half-maximal effect
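Fluorescence polarization: 7 uM MLL-CXXC (stock) preincubated 5 min with compounds, then 50 nM fluorescein-HOX-A9 DNA (stock) added; 30 min ambient. Buffer 50 mM Tris-HCl pH 7.5, 50 mM NaCl, 1 mM DTT, 0.05% BSA.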
TRPV1 potentiator: human TRPV1 potentiation | TRPV1-expressing cells, Fluo-8 calcium influx, capsaicin EC20 potentiation | AID 540277 | 0.02% of 320,000 active | potentiation, % at 8.33 µM; in the data active = potentiation above about 80%; inconclusive = between about 30% and that limit; note: 0% is about no effect
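Fluo-8 calcium influx in TRPV1-expressing cells, kinetic read (ex 480/em 520 nm). Compound added and read 3 min for agonist activity, followed by capsaicin at EC20 final and 2 min further read for enhancement.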
Numbers without * were called inactive; ! = not active in a repeat; [ ] = remark or other dose. Compounds with a hit are over-represented: about 0.32% of the library has one in this group of screens.

Screening O=C(/C=C/c1ccc(/C=C/C(=O)Nc2ccc(C3=NCCN3)cc2)cc1)Nc1ccc(C2=NCCN2)cc1 returned Menin MLL FP FL -1.9 and Menin-MLL TR inh 5.0%.
For CC(=O)Nc1ccc(Nc2nc(-c3ccccc3)nc3ccccc23)cc1 the results were Menin MLL FP FL -1.9, Menin-MLL TR inh inconclusive, TRPV1 agonist -1.0, CXXC DNA block -2.4% and TRPV1 potentiator 1.7.
Screening CSCC[C@H](N)C(=O)N[C@@H](CCC(=O)O)C(=O)N[C@H](C(=O)NCC(=O)N[C@@H](Cc1c[nH]c2ccccc12)C(=O)N[C@@H](Cc1ccc(O)cc1)C(=O)N[C@@H](CCCNC(=N)N)C(=O)N[C@@H](CO)C(=O)N1CCC[C@H]1C(=O)N[C@@H](Cc1ccccc1)C(=O)N[C@@H](CO)C(=O)N[C@@H](CCCNC(=N)N)C(=O)N[C@H](C(=O)N[C@H](C(=O)N[C@@H](Cc1cnc[nH]1)C(=O)N[C@@H](CC(C)C)C(=O)N[C@@H](Cc1ccc(O)cc1)C(=O)N[C@@H](CCCNC(=N)N)C(=O)N[C@@H](CC(N)=O)C(=O)NCC(=O)N[C@@H](CCCCN)C(=O)O)C(C)C)C(C)C)C(C)C returned Menin MLL FP FL -1.1 and Menin-MLL TR inh -3.6%.
Screening CSc1ccccc1C(=O)NCCSc1ccc(C)cc1 returned Menin MLL FP FL 1.5, Menin-MLL TR inh -9.1%, TRPV1 agonist inconclusive, CXXC DNA block 9.5% and TRPV1 potentiator -15.7.
For CCN(CC)c1ccc(/C=C/C(=O)c2ccc(Br)cc2)cc1 the results were Menin MLL FP FL inconclusive, Menin-MLL TR inh -12.5%, TRPV1 agonist 122.8*, CXXC DNA block inconclusive and TRPV1 potentiator 4.2.
O=C(NC1=NCCS1)c1cc(-c2ccc(-c3ccccc3)cc2)nc2ccccc12 was read as Menin MLL FP FL 1.7, Menin-MLL TR inh 11.2µM*, TRPV1 agonist 1.9 and TRPV1 potentiator inconclusive.
CC[C@@]1(O)C[C@H](O[C@H]2C[C@@H](N(C)C)[C@@H](O[C@H]3C[C@@H](O)[C@@H](O[C@H]4CCC(=O)[C@@H](C)O4)[C@@H](C)O3)[C@@H](C)O2)c2c(cc3c(c2O)C(=O)c2c(O)cccc2C3=O)[C@H]1C(=O)OC was read as Menin MLL FP FL inconclusive, Menin-MLL TR inh -14.3% and CXXC DNA block inconclusive.
For CCOc1ccc(/C=C/C2=Cc3c(sc(NC(=O)CSc4n[nH]c(N)n4)c3C#N)C(C)(C)C2)cc1 the results were Menin MLL FP FL inconclusive, Menin-MLL TR inh 7.94µM*, TRPV1 agonist -0.1, CXXC DNA block -22.9% and TRPV1 potentiator 15.0.
Screening CCc1ccc2oc(C(=O)Nc3cccnc3)c(C)c2c1 returned Menin MLL FP FL -5.9, Menin-MLL TR inh 9.6%, TRPV1 agonist 89.2*, CXXC DNA block -3.5% and TRPV1 potentiator -8.6.
For COc1cc(OC)cc(-c2nnc3n2N=C(c2ccc(OC)cc2OC)CS3)c1 the results were Menin MLL FP FL -4.2 and Menin-MLL TR inh 15.6%.
`COc1ccc(/C=C2/SC(=S)N(CCC(=O)O)C2=O)cc1` gave Menin MLL FP FL 4.6, Menin-MLL TR inh 14.3%, TRPV1 agonist -4.8, CXXC DNA block -29.1% and TRPV1 potentiator 0.2.
`O=c1c2nc(Br)n([C@@H]3O[C@@H]4CO[P@@](O)(=S)O[C@H]4[C@H]3O)c2nc2[nH]c(-c3ccccc3)cn12` gave Menin MLL FP FL 1.8 and Menin-MLL TR inh -14.9%.
Screening O=C(NCc1ccncc1)Nc1ccc(Cl)cc1Cl returned Menin MLL FP FL 5.1, Menin-MLL TR inh 15.5%, TRPV1 agonist inconclusive, CXXC DNA block -3.0% and TRPV1 potentiator -29.7.
For Cc1ccc(CNc2ccc(O)cc2)cc1 the results were Menin MLL FP FL 3.8, Menin-MLL TR inh 17.8µM*, TRPV1 agonist -2.1 and TRPV1 potentiator -6.8.
For Cc1ccc(OCCNC(=O)Cc2ccc(F)cc2)cc1 the results were Menin MLL FP FL 1.8, Menin-MLL TR inh 2.2%, TRPV1 agonist 84.3*, CXXC DNA block 15.7% and TRPV1 potentiator -13.5.
`O=C(O)C1C2CCC(O2)C1C(=O)Nc1ccc(O)cc1` (configuration not stated) gave Menin-MLL TR inh 31.6µM*, TRPV1 agonist 3.0, CXXC DNA block -1.7% and TRPV1 potentiator -4.4.
`CCSC[C@H](NC(=O)[C@H](C)NC(=O)[C@@H](N)Cc1ccc(O)cc1)C(=O)N[C@@H](CC(=O)O)C(=O)N[C@H](C(=O)N[C@@H](C)C(=O)N[C@H](C(=O)N[C@@H](CSCC)C(=O)N[C@H](C(=O)N[C@H](C(=O)N[C@@H](Cc1cnc[nH]1)C(=O)N[C@@H](CCCNC(=N)N)C(=O)N[C@@H](CC(C)C)C(=O)N[C@@H](C)C(=O)NCC(=O)N[C@@H](CC(C)C)C(=O)N[C@@H](CC(C)C)C(=O)N[C@@H](CO)C(=O)N[C@@H](CCCNC(=N)N)C(=O)N[C@@H](CO)C(=O)NCC(=O)NCC(=O)N[C@H](C(=O)N[C@H](C(=O)N[C@@H](CCCCN)C(=O)N[C@@H](CC(N)=O)C(=O)N[C@@H](CC(N)=O)C(=O)N[C@@H](Cc1ccccc1)C(=O)N[C@H](C(=O)N1CCC[C@H]1C(=O)N[C@H](C(=O)N[C@@H](CC(N)=O)C(=O)N[C@H](C(=O)NCC(=O)N[C@@H](CO)C(=O)N[C@@H](CCCCN)C(=O)N[C@@H](C)C(=O)N[C@@H](Cc1ccccc1)C(N)=O)C(C)C)[C@@H](C)O)C(C)C)C(C)C)C(C)C)[C@@H](C)O)C(C)C)[C@@H](C)O)[C@@H](C)O` gave Menin MLL FP FL 6.4 and Menin-MLL TR inh 5.1%.
C=CCNC(=O)N1CCc2nc(-c3ccccc3)c3c(c2C1)CO[C@@H](C)C3 was read as Menin MLL FP FL 0.4[11.7 µM] and Menin-MLL TR inh -9.8%[11.7 µM].
For CC(C)CCNC(=O)c1c[nH]c2ccc(S(=O)(=O)N3CCOCC3)cc2c1=O the results were Menin MLL FP FL -0.6, Menin-MLL TR inh 6.1%, TRPV1 agonist 82.2*, CXXC DNA block 41.0% and TRPV1 potentiator -2.3.
`COC(=O)C1=C[C@@H](C(=O)OC)C2C3=C(C(=O)[C@]2(CC(C)C)NC(=O)c2ccccc2)[C@H](C)n2c(=O)n(C)c(=O)n2[C@@H]3C1` (some centres not stated) gave Menin MLL FP FL 2.7 and Menin-MLL TR inh 4.5%.
Screening COc1ccccc1NC(C)=O returned Menin MLL FP FL -2.5, Menin-MLL TR inh 5.9%, TRPV1 agonist -2.4, CXXC DNA block -0.8% and TRPV1 potentiator inconclusive.
NS(=O)(=O)c1ccc(CNC(=O)CCCSc2ccccc2)cc1 was read as Menin MLL FP FL 2.5, Menin-MLL TR inh 18.1%, TRPV1 agonist 84.1*, CXXC DNA block -6.1% and TRPV1 potentiator -34.8.
CCC(CNc1cc(OC)cc2cccnc12)NC1CCCCC1 (configuration not stated) was read as Menin MLL FP FL inconclusive, Menin-MLL TR inh 35.5µM*, TRPV1 agonist 2.9, CXXC DNA block inconclusive and TRPV1 potentiator -17.7.
`CC(C)(C)c1cc(C(=O)Nc2ccc(F)cc2)n(Cc2ccc(F)cc2)n1` gave Menin MLL FP FL 1.4, TRPV1 agonist 87.9*, CXXC DNA block -8.8% and TRPV1 potentiator -23.1.
Screening COc1ccc(CNC(=S)Nc2cccc(F)c2)cc1 returned Menin MLL FP FL 3.9, Menin-MLL TR inh 8.3%, TRPV1 agonist 87.6*, CXXC DNA block -8.0% and TRPV1 potentiator -7.4.
For O=C1Oc2ccccc2C(=O)C1C(CC(O)c1ccc(-c2ccc(Br)cc2)cc1)c1ccccc1 (configuration not stated) the results were Menin MLL FP FL 0.2, Menin-MLL TR inh inconclusive and CXXC DNA block -14.6%.
`CC(=O)c1ccc(N2CCN(C(=O)Nc3ccc(C(C)C)cc3)CC2)cc1` gave Menin MLL FP FL 0.0, Menin-MLL TR inh 2.1%, TRPV1 agonist 100.2*, CXXC DNA block 2.5% and TRPV1 potentiator 9.4.
